Among the test systems are MOLT-4 leukemia; SR leukemia; RPMI-8226 leukemia; OVCAR-8 ovarian; OVCAR-5 ovarian; SK-OV-3 ovarian; IGROV1 ovarian; OVCAR-3 ovarian; HS 578T breast; NCI/ADR-RES ovarian; T-47D breast; BT-549 breast; MDA-MB-435 melanoma; SW-620 colon; MCF7 breast; HCT-116 colon; HCC-2998 colon; KM12 colon; OVCAR-4 ovarian.
Holding throughout (assay): NCI-60 one-dose screen, 48 h (100 = growth as untreated, 0 = no growth, -100 = all killed)
What all share (details): 10 µM unless noted

Compounds without any hit were thinned out: in the full panel of roughly 83,000, 20% have a hit.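 Compound tested at a single concentration for 48 hours in 96-well plates; a percent growth value below 10 was scored as active.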 Values without a mark were called inactive. Calls of active or inactive are those of the source.

Consider `COc1cc(/C=C\c2cc(OC)c(OC)c(OC)c2)cc(N/C=C\C(=O)c2cc(OC)c(OC)c(OC)c2)c1OC`, for which the growth is 28.7% in the experiment with MOLT-4 leukemia; -5.44% (active) with SR leukemia; 22.8% in the experiment on RPMI-8226 leukemia; 41.2% with OVCAR-8 ovarian; 31.8% in the experiment with OVCAR-5 ovarian; 21.3% in the experiment with SK-OV-3 ovarian. Further, the growth with IGROV1 ovarian is 15.6%; in the experiment on OVCAR-3 ovarian it was 9.78% (active); in the experiment with HS 578T breast, 1.26% (active); in the experiment with NCI/ADR-RES ovarian, 19.5%; with T-47D breast, -3% (active); in the experiment on BT-549 breast, 43.9%. Also, the growth with MDA-MB-435 melanoma was -37.3% (active); with SW-620 colon, 28.2%; with MCF7 breast, 15.1%; in the experiment with HCT-116 colon it was 17.8%; in the experiment with HCC-2998 colon, 53.6%; with KM12 colon, 21.8%.

Take `CCCCCCCCCCCCCCCCCCOc1ccccc1COP(=O)(O)OOCC[N+](C)(C)C`: the growth is -36.1% (active) with MOLT-4 leukemia; -8.81% (active) in the experiment with SR leukemia; -30.5% (active) with OVCAR-8 ovarian; 40.5% in the experiment on OVCAR-5 ovarian; 34.6% in the experiment with OVCAR-4 ovarian; 36.2% in the experiment on SK-OV-3 ovarian. Further, the growth was -74.1% (active) in the experiment on IGROV1 ovarian; -29.2% (active) in the experiment on OVCAR-3 ovarian; 15.6% in the experiment on HS 578T breast; 88.5% in the experiment with NCI/ADR-RES ovarian; 16.8% in the experiment with T-47D breast; 25.5% in the experiment with BT-549 breast. The growth was 7.62% (active) in the experiment with MDA-MB-435 melanoma; 6.94% (active) in the experiment with SW-620 colon; 16.2% with MCF7 breast; 1.15% (active) in the experiment with HCT-116 colon; -8.6% (active) in the experiment on HCC-2998 colon; 0.411% (active) with KM12 colon.

Consider `O=C1OCC2=C1C(c1ccccc1)c1cc3c(cc1N2)OCO3` (stereo not drawn), for which the growth in the experiment on MOLT-4 leukemia was 21.2%; with SR leukemia, 8.69% (active); in the experiment with OVCAR-8 ovarian, 5.45% (active); in the experiment with OVCAR-5 ovarian, 43.5%; in the experiment with OVCAR-4 ovarian it was 41.4%; in the experiment on SK-OV-3 ovarian, 2.36% (active). Besides, the growth with IGROV1 ovarian was 36.4%; in the experiment with OVCAR-3 ovarian it was -46% (active); with HS 578T breast, 43.2%; in the experiment on NCI/ADR-RES ovarian, -0.134% (active); with T-47D breast, 62.6%; in the experiment on BT-549 breast it was -5.6% (active). Further, the growth in the experiment on MDA-MB-435 melanoma was -24.9% (active); in the experiment with SW-620 colon, 27.8%; in the experiment with MCF7 breast, 15.9%; with HCT-116 colon it was 4.53% (active); in the experiment on HCC-2998 colon, 3.21% (active); in the experiment on KM12 colon, -32% (active).

`COc1cc2c(cc1OCCCCn1c(-c3cccs3)nc3ccccc31)N=C[C@@H]1CCCN1C2=O`: the growth was 20.8% in the experiment on MOLT-4 leukemia; 32% in the experiment on SR leukemia; -46.8% (active) in the experiment with RPMI-8226 leukemia; -0.203% (active) with OVCAR-8 ovarian; 0.96% (active) in the experiment with OVCAR-5 ovarian; -21.3% (active) in the experiment with OVCAR-4 ovarian. The growth with SK-OV-3 ovarian is 24.9%; with HS 578T breast it was -5.13% (active); in the experiment with NCI/ADR-RES ovarian, 36.5%; with T-47D breast it was 5.95% (active); in the experiment with BT-549 breast, -55.6% (active); with MDA-MB-435 melanoma it was -78.8% (active). Also, the growth with SW-620 colon is 2.49% (active); in the experiment on MCF7 breast, -15.2% (active); in the experiment on HCT-116 colon, 8.65% (active); in the experiment on HCC-2998 colon, 0.698% (active); in the experiment on KM12 colon, 0.0109% (active).

As to `O=C([O][Hg][CH2]C1COCC([CH2][Hg][O]C(=O)c2ccccc2)O1)c1ccccc1` (stereo not drawn), the growth is -2.46% (active) with MOLT-4 leukemia; 46.8% in the experiment on SR leukemia; 71.8% in the experiment on RPMI-8226 leukemia; 94% with OVCAR-8 ovarian; 134% in the experiment on OVCAR-5 ovarian; 90.1% in the experiment on OVCAR-4 ovarian. Moreover, the growth with SK-OV-3 ovarian is 118%; in the experiment on OVCAR-3 ovarian it was -94% (active); in the experiment with HS 578T breast, 89.1%; with NCI/ADR-RES ovarian it was 106%; in the experiment on T-47D breast, 11.4%; in the experiment on BT-549 breast, 97.4%. Besides, the growth is 90.2% with MDA-MB-435 melanoma; -91.2% (active) with SW-620 colon; 20.9% with MCF7 breast; 114% in the experiment on HCC-2998 colon; 102% in the experiment on KM12 colon.

For `C1CCC([PH+](C2CCCCC2)C2CCCCC2[PH+](C2CCCCC2)C2CCCCC2)CC1.[Au].[CH-]1CCCCC1CC1CCCC[N-]1` (stereo not drawn), the growth was 0.501% (active) in the experiment on MOLT-4 leukemia; 1.21% (active) with SR leukemia; -8.82% (active) in the experiment on RPMI-8226 leukemia; 5.9% (active) in the experiment on OVCAR-8 ovarian; -37.2% (active) with OVCAR-5 ovarian; -70.5% (active) in the experiment with SK-OV-3 ovarian. Besides, the growth was -29.4% (active) in the experiment on IGROV1 ovarian; -86.5% (active) in the experiment with OVCAR-3 ovarian; 7.94% (active) in the experiment with T-47D breast; -53.6% (active) in the experiment with BT-549 breast; -39.2% (active) with MDA-MB-435 melanoma; -24% (active) in the experiment on SW-620 colon. The growth is -44.2% (active) in the experiment on MCF7 breast, -65.8% (active) in the experiment on HCT-116 colon, -92.5% (active) with HCC-2998 colon and -70.2% (active) in the experiment with KM12 colon.

`C#Cc1ccc2c(c1)C(c1ccccc1F)=NCC(=O)N2C`: the growth in the experiment on MOLT-4 leukemia is 42.8%; in the experiment with SR leukemia, 37.8%; in the experiment with RPMI-8226 leukemia, 71.9%; in the experiment with OVCAR-8 ovarian, 63.9%; in the experiment with OVCAR-5 ovarian, 85.5%; with OVCAR-4 ovarian, 84.9%. In addition, the growth in the experiment with SK-OV-3 ovarian is 34%; with OVCAR-3 ovarian, 12.1%; with HS 578T breast, 64.1%; in the experiment on NCI/ADR-RES ovarian, 16.6%; with T-47D breast, 40.9%; in the experiment with BT-549 breast, 47.2%. The growth is 10.2% in the experiment with MDA-MB-435 melanoma; 30.3% in the experiment with SW-620 colon; 19.7% with MCF7 breast; 17.3% in the experiment with HCT-116 colon; 65.2% in the experiment on HCC-2998 colon; 27.8% with KM12 colon.

As for `O=C1NC(=O)C(=Cc2cn(C(=O)c3ccccc3)c3ccccc23)C(=O)N1`, the growth was 88.3% with MOLT-4 leukemia; 90.5% in the experiment with SR leukemia; 114% in the experiment with RPMI-8226 leukemia; 92.3% with OVCAR-8 ovarian; 94.7% in the experiment on OVCAR-5 ovarian; 92.1% in the experiment with OVCAR-4 ovarian. In addition, the growth in the experiment on SK-OV-3 ovarian was 91.5%; in the experiment on OVCAR-3 ovarian, 108%; in the experiment on HS 578T breast, 103%; in the experiment with NCI/ADR-RES ovarian, 97.1%; with T-47D breast, 95.2%; in the experiment on BT-549 breast it was 105%. Moreover, the growth was 105% in the experiment on MDA-MB-435 melanoma; 93.7% in the experiment on SW-620 colon; 89.4% with MCF7 breast; 102% in the experiment on HCT-116 colon; 93.4% in the experiment with HCC-2998 colon; 108% in the experiment with KM12 colon.

Take `CC1(C)N=C(N)N=C(N)N1c1ccc(CCC(=O)Nc2ccc(S(=O)(=O)F)cc2)c(Cl)c1`: the growth in the experiment on MOLT-4 leukemia was 33%; in the experiment with SR leukemia, 6.43% (active); in the experiment on OVCAR-8 ovarian, -11.8% (active); in the experiment on OVCAR-5 ovarian, 29%; with OVCAR-4 ovarian it was 52.9%; in the experiment with SK-OV-3 ovarian it was 64.5%. Further, the growth in the experiment with IGROV1 ovarian was -43.3% (active); in the experiment with OVCAR-3 ovarian it was 58.9%; in the experiment on HS 578T breast, 59.9%; in the experiment on NCI/ADR-RES ovarian, 58.4%; in the experiment with T-47D breast, 70.5%; in the experiment with BT-549 breast it was 51%. For the same molecule, the growth in the experiment with MDA-MB-435 melanoma was 37.7%; with SW-620 colon, 24.8%; in the experiment with MCF7 breast, 15.1%; with HCT-116 colon, 26.8%; with HCC-2998 colon, 14.3%; in the experiment with KM12 colon, 12.2%.

Values taken from PubChem BioAssay (NCI).
